According to PubChem BioAssay AID488975 (Johns Hopkins Ion Channel Center, 2010):
Among all 310,000 compounds or so, about 2,600 (0.84%) were called active.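 How the source made its calls: active means B-score over 3 SD under the library average, and starting fluorescence ratio not unusually high; inactive means the rest.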 What follows is part of a selection rich in actives, with near analogues and random picks from the rest.

Target: High affinity choline transporter 1 (Homo sapiens) (UniProt Q9GZV3)
Experiment: inhibitors of human choline transporter CHT (AID 488975);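 on B-score: choline stimulus applied at its EC90 after an EC20 pre-addition; B-score computed on integrated fluorescence ratio after choline addition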
Conditions: CHT-expressing cells, membrane potential dye, choline response, at 10 µM; stronger effect = lower value

Chain of High affinity choline transporter 1 (Homo sapiens) (Q9GZV3 whole entry, looked up): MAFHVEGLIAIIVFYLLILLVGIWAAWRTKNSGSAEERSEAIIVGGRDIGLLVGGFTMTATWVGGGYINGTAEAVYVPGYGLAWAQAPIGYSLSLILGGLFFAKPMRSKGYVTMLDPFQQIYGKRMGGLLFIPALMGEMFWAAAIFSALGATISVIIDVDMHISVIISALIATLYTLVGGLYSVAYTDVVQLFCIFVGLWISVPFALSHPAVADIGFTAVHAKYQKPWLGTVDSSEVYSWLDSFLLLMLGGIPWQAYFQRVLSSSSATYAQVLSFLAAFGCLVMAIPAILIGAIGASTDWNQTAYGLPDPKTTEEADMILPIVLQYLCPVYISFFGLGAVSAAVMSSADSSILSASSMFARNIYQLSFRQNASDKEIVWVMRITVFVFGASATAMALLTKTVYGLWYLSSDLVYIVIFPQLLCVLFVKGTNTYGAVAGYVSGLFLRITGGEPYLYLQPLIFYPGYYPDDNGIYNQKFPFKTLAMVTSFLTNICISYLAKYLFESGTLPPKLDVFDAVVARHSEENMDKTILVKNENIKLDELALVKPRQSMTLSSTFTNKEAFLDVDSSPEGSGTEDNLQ

B-score, inactive:
COc1ccc(/C=C2\SC(=S)N(CCC(=O)Nc3ccccn3)C2=O)cc1OC
CCCCCC(=O)N1CCN(S(=O)(=O)c2ccc3c(c2)OCCCO3)CC1
O=C(Nc1cccc2cccnc12)c1cccc(Cl)c1
COc1cc(OC)cc(C(=O)NCCCn2ccnc2)c1
Cc1ccc(-c2cc(=O)[nH]c(NCc3ccccc3)n2)cc1
CC(C)n1c(=O)[nH]c2cc(C(=O)Nc3ccccc3)ccc21
CCN(CC)c1ccc(/C=N/Nc2nc(C)cc(C)n2)c(O)c1
CCN1C(=O)[C@H]2[C@@H](c3ccc(-c4ccc(OC)cc4)cc3)N[C@@](Cc3ccccc3)(C(=O)OC)[C@H]2C1=O
Cc1ccc(-c2cc(C(=O)NC3CCN(Cc4ccccc4)CC3)c3ccccc3n2)cc1
CC1CN(C(=O)c2cc(COc3c(F)cccc3F)on2)CCN1C (stereo unspecified)
O=C(NCc1ccc(Cl)cc1)C(=O)NCC1CCCN1S(=O)(=O)c1cccs1 (stereo unspecified)
O=C(c1ccc(F)c(S(=O)(=O)N2CCOCC2)c1)N(CCc1ccccc1)Cc1ccccc1
COc1ccc(C(=O)NC(=S)NNC(=O)c2c(-c3ccccc3)noc2C)cc1
CCn1c(SCC(=O)Nc2ccc(OC)c(OC)c2)nnc1-c1c[nH]c2ccccc12
CCOC(=O)C1CCN(C(=O)COC(=O)C2CCN(S(=O)(=O)c3ccc4c(c3)OCCO4)CC2)CC1
Cc1ccc(C)c(C(=O)N2CCC(n3nccc3NC(=O)C3CC3)CC2)c1
CCCCCCSc1ccc([C@@H]2[C@@H]3C(=O)N(CC)C(=O)[C@@H]3[C@]3(C(=O)OC)CCCCN23)cc1OC
Nc1nnc(SCn2nnc3ccccc3c2=O)s1
C=CCn1cnc2scc(-c3ccccc3)c2c1=O
CC(=O)Nc1ccc(NC(=O)CSC2=NS(=O)(=O)c3ccccc3N2)cc1
COc1ccc(/C=C2\SC(=O)N(CCC(=O)NCCCn3ccnc3)C2=O)cc1
COc1ccccc1/C=N/Nc1nc(C)c(C(C)=O)s1
Cc1cccc(C(=O)NCCCN2CCCC2=O)c1
NC(=O)c1ccc(CN2CCC(Cc3ccccc3)CC2)cc1
O=C(NCCCn1ccnc1)Nc1ccc(Cl)cc1Cl
COc1cccc(N2CC(NC(=O)c3ccc4ccccc4c3)CC2=O)c1 (stereo unspecified)
Cc1cc(OCC(=O)N(C)c2c(N)n(Cc3ccccc3)c(=O)[nH]c2=O)c(C(C)C)cc1Cl
CCN(CC)CCn1cnc2c1c(=O)[nH]c(=O)n2Cc1ccccc1
Cc1cccc(NC(=O)c2nc(S(=O)(=O)Cc3ccccc3)ncc2Cl)c1
COc1ccccc1C(=O)NNC(=O)CCN1C(=O)/C(=C\c2ccccc2)SC1=S
COc1ccc(OCCC(=O)c2ccc(OC)cc2)cc1
CN(C)c1ccc(CNC(=O)CN2C(=O)COc3ccc(S(=O)(=O)N4CCCC4)cc32)cc1
O=C(Nc1ncccc1O)c1ccc(C(=O)c2ccccc2)cc1
O=S(=O)(Cc1cc(Sc2ccccc2)nc(-c2ccccc2)n1)c1ccccc1
O=[N+]([O-])c1ccc(O)c(/C=N/Nc2ccccc2[N+](=O)[O-])c1
CCOC(=O)c1c(C)nc2c(c1C)c(=O)oc1ccccc12
CC1(C)CC(=O)c2ccc(O)cc2O1
O=C(NCCc1ccco1)C(=O)NCCC1CCCCN1S(=O)(=O)c1ccccc1 (stereo unspecified)
O=C(Nc1cccc(C(F)(F)F)c1)c1ccc(N2CCNCC2)c([N+](=O)[O-])c1
Cc1ccc(C(=O)CN2C(=O)NC3(CCc4ccccc43)C2=O)c(C)c1 (stereo unspecified)
O=C(Nc1ccccc1N1CCCC1)c1ccc(F)c(S(=O)(=O)N2CCOCC2)c1
CC1CCCCN1CCCNC(=O)Cn1ncc2c([nH]c3ccccc32)c1=O (stereo unspecified)
Cc1ccc2c(C)c(C(=O)N3CCN(c4ccncc4)CC3)oc2c1C
COc1ccc(C(=O)C2CCCN(C(=O)c3ccc(OC)o3)C2)c(C)c1 (stereo unspecified)
N=c1oc2ccccc2cc1C(=O)NCc1ccccc1
Cc1ccc(CSCC(N)C(=O)O)cc1 (stereo unspecified)
O=C(Nc1ccc(F)c([N+](=O)[O-])c1)C1CCCO1 (stereo unspecified)
COc1ccc(S(=O)(=O)N2CCCCC2)cc1NC(=O)C1CC(=O)N(c2ccc3c(c2)OCCO3)C1 (stereo unspecified)
O=S(=O)(NCCCc1ccccc1)c1ccc(Br)cc1
CCOc1ccc(NS(=O)(=O)c2ccc(C(=O)NC3CCN(Cc4ccccc4)CC3)cc2)cc1
COc1cc(/C=N/NC(=O)c2cc(-c3ccccc3C)nc3ccccc23)cc(OC)c1O
C#CCOCCOCCOCCNc1nc(N2CCN(C(=O)Cn3cc(CCCCN)nn3)CC2)nc(N2CCN(C(=O)[C@H](CCCCN)n3cc(CCC(=O)O)nn3)CC2)n1
Cc1ccccc1NC(=O)COc1cccc2c1CCNC2=O
COC(=O)c1cc2occc2n1Cc1nc(-c2ccccc2C)oc1C
CCS(=O)(=O)C1=NSC2=NC(=O)/C(=C\c3cc(C)n(-c4cccc(OC)c4)c3C)C(=N)N21
CCN(CC)c1ccc(S(=O)(=O)N2CCCCC2)cc1NC(=O)C1=COCCO1
CCN1CCN(c2ccc(S(=O)(=O)N3CCCCC3)cc2NC(=O)c2cccc(NC(C)=O)c2)CC1
COCc1c(C(=O)N/N=C\c2cccnc2)nnn1-c1nonc1N
COc1ccc(C(=O)NCC(c2ccco2)N2CCc3ccccc32)cc1OC (stereo unspecified)
COc1ccc(NC(=O)CN(C)C(=O)Cc2coc3cc(C)c(C)cc23)cc1
CCN(CC(=O)Nc1cc(Cl)ccc1C)C(=O)CSCc1ccc(C)cc1
CCOC(=O)N1CCN(C(=O)C2CCN(S(=O)(=O)c3cc(Cl)ccc3OCC)CC2)CC1
Cc1cc(NS(=O)(=O)c2ccc(NC(=O)c3cccc(OC(F)F)c3)cc2)nc(C)n1
COc1ccc([C@@H]2[C@@H]3C(=O)N(C(C)(C)C)C(=O)[C@@H]3[C@]3(Cc4ccccc4)C(=O)N(c4cccc(Br)c4)C(=O)N23)cc1
NC1=NC(c2ccc([N+](=O)[O-])cc2)N(c2ccc(F)cc2)C(N)=N1 (stereo unspecified)
CC(C)CN(C(=O)COC(=O)c1ccc(Cl)c(N)c1)c1c(N)n(Cc2ccccc2)c(=O)[nH]c1=O
CC1(c2ccccc2)NC(=O)N(CC(=O)Nc2cc(Cl)ccc2N2CCOCC2)C1=O (stereo unspecified)
C=CCOc1ccc(/C=C/C(=O)OCC(=O)NC(C)c2ccc(F)cc2)cc1 (stereo unspecified)
CCCn1c(=S)[nH]c2ccc(C(F)(F)F)cc21
O=C(Nc1cccc2cccnc12)c1cccc(N2C(=O)CCC2=O)c1
[O-][n+]1ccc(OCc2ccccc2)cc1
COc1ccc(C(=O)NCC2CCCN2S(=O)(=O)c2cccs2)cc1OC (stereo unspecified)
O=C(O)c1ccc(S(=O)(=O)N2CCC(Cc3ccccc3)CC2)cc1

B-score, active:
COc1ccc(Cn2c(=O)sc3ccccc32)cc1OC -5.56
Cc1ccc(CS(=O)(=O)c2ncc(Cl)c(C(=O)Nc3nnc(C)s3)n2)cc1 -9.37
N=c1c2c(-c3ccccc3)c(-c3ccccc3)n(Cc3ccccc3)c2ncn1CCCO -9.35
COc1ccc(C(=O)NC(C)c2nccs2)cc1OC1CCN(C(C)C)CC1 (stereo unspecified) -5.22
COc1nc(OC)nc(N(C)CCO)n1 -12.4
CC(NC(=O)c1ccc(N2CCNCC2)c([N+](=O)[O-])c1)C12CC3CC(CC(C3)C1)C2 (stereo unspecified) -5.65
O=C(Cn1ncc2c3ccccc3n(Cc3ccccc3)c2c1=O)NCCCN1CCOCC1 -8.06
CC(C)n1cnc2c(Nc3cccc(Cl)c3)nc(N(CCO)CCCO)nc21 -7.57
COCCNc1nc(-n2nc(C)cc2C)nc2sc3c(c12)CCCC3 -4.98
CCc1cc2c(N3CCN(c4nnc(CC)s4)CC3)ncnc2s1 -7.24
C=CCn1c(SCc2ccc(C(=O)NCCO)cc2)nc2ccccc2c1=O -5.96
CCCCC(=O)NNC(=S)NC(=O)C(c1ccccc1)c1ccccc1 -10.8
CCOC(=O)N1CCN(C(=O)c2ccc(CN(c3ccc(C)c(C)c3)S(C)(=O)=O)cc2)CC1 -6.25
O=C(CCCN1C(=O)CSc2ncccc21)N1CCN(c2cccc(C(F)(F)F)c2)CC1 -9.61
CCOC(=O)N1CCN(C(=O)C2CCN(c3ncnc4c3sc3cccc(F)c34)CC2)CC1 -5.37
Cc1c(C(=O)OC(C)C)sc(NC(=O)c2cccnc2)c1C#N -5.25
C/C(=N\Nc1nc2ccccc2[nH]1)c1cccs1 -6.15
CCOc1ccccc1Nc1ccc2nonc2c1[N+](=O)[O-] -6.62
C/C(=N\NC(N)=S)c1cccnc1 -9.98
CCNC(=O)CC1C(=O)N(c2ccc(F)cc2)C(=O)N1CCc1sccc1C (stereo unspecified) -5.75
COc1ccc2c(c1)OC(O)(C(F)(F)C(F)F)CC2=O (stereo unspecified) -5.18
O=C(c1cccs1)C1C(c2ccc(Br)cc2)NC(=S)NC1(O)C(F)(F)F (stereo unspecified) -8.32
CCC(Oc1ccccc1C)C(=O)Nc1ccc(S(=O)(=O)Nc2cc(C)on2)cc1 (stereo unspecified) -6.05
